Experimental data taken from PubChem BioAssay (EPA / NIEHS).
Records with an inconclusive call do not appear. Calls of active or inactive are those of the source. The calls were made as follows, unless noted: active = hit-call score of the fitted dose curve at least 0.9, where 1 is the maximum; inconclusive = response in the unintended direction; inactive = score below 0.9. Where a SMILES comes first, the peptide text is derived from it. [ ]: non-standard residue; d: D form. pGlu = O=C1CC[C@@H](C(=O)O)N1; Thz = O=C(O)[C@@H]1CSCN1

Tests used:
[1] = TOX21_p53_BLA_p2_viability: Viability Assessment in the Tox21 HCT-116 p53 Agonism Beta-lactamase Assay, Phase 2 (AID 2283591);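 also: compound exposure lasted 16 h at 37 °C; actives lower the ATP signal meaning cytotoxicity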
In short: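 HCT-116 p53-bla cells (4000/well) rested 5 h at 37C, then received compounds in DMSO (217-fold dilution) for 16 h at 37C, 5% CO2. After the CCF4 read, CellTiter-Glo was added; ATP luminescence was read after 30 min at room temperature.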

[2] = target: Cellular tumor antigen p53 (Homo sapiens) (UniProt P04637); experiment: TOX21_p53_BLA_p2_ratio: Tox21 HCT-116 p53 Agonism Beta-lactamase Assay, Ratio, Phase 2 (AID 2283592)
In short: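 DMSO-normalized, positive-direction endpoint derived from the 460 nm/530 nm FRET ratio in HCT116 p53 beta-lactamase reporter cells exposed 16 h at 37C and loaded with CCF4-AM for 2 h.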

[3] = target: Cellular tumor antigen p53 (Homo sapiens) (UniProt P04637); experiment: TOX21_p53_BLA_p3_ratio: Tox21 HCT-116 p53 Agonism Beta-lactamase Assay, Ratio, Phase 3 (AID 2283596)
In short: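 Cells were seeded at 4000/well, rested 5 h at 37C, then dosed with DMSO compound solutions (217-fold dilution) for 16 h. CCF4-AM substrate was loaded for 2 h at room temperature, and the 460/530 nm emission ratio was fitted for gain of signal versus DMSO.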

[4] = TOX21_p53_BLA_p4_viability: Viability Assessment in the Tox21 HCT-116 p53 Agonism Beta-lactamase Assay, Phase 4 (AID 2283597);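 also: hits lower the luminescence signal meaning cytotoxicity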
In short: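 In this multiplexed secondary endpoint, HCT116 cells (4000 per well, compound at 5 h, 16 h treatment) received CellTiter-Glo after the beta-lactamase read. Luminescence after 30 min RT reflects ATP, and falling signal marks cytotoxicity.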

[5] = target: Cellular tumor antigen p53 (Homo sapiens) (UniProt P04637); experiment: TOX21_p53_BLA_p5_ratio: Tox21 HCT-116 p53 Agonism Beta-lactamase Assay, Ratio, Phase 5 (AID 2283599)
In short: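 HCT-116 cells carrying a p53-inducible beta-lactamase reporter were seeded at 4000 cells/well and dosed after 5 h with compound in DMSO (217-fold dilution). After 16 h at 37C, CCF4-AM substrate was added for 2 h, and the 460/530 nm emission ratio was scored as gain-of-signal versus DMSO.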

[6] = target: Cellular tumor antigen p53 (Homo sapiens) (UniProt P04637); experiment: TOX21_p53_BLA_p4_ratio: Tox21 HCT-116 p53 Agonism Beta-lactamase Assay, Ratio, Phase 4 (AID 2283601)
In short: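 HCT116 cells carrying an inducible beta-lactamase reporter were plated at 4000 cells/well, rested 5 h, then exposed to compounds in DMSO (217-fold dilution) for 16 h at 37C. CCF4-AM substrate was loaded 2 h at room temperature; 460/530 nm emission ratio scored gain-of-signal versus DMSO.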

[7] = TOX21_p53_BLA_p5_viability: Viability Assessment in the Tox21 HCT-116 p53 Agonism Beta-lactamase Assay, Phase 5 (AID 2283600)
In short: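 Here cell health was gauged by ATP levels in wells holding 4000 cells, each treated 16 h with DMSO-delivered compounds at 217-fold dilution; reduced luminescence marked toxicity.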

[8] = TOX21_PR_BLA_Followup_Agonist_viability: Viability Assessment in the Tox21 HEK293 Progesterone Receptor (PR) Agonism Beta-lactamase Follow-Up Assay (AID 2283935);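 also: signal loss means lower viability so actives are cytotoxic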
In short: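 Cells were plated in medium with 2% charcoal-stripped FBS and rested 6 hr. Compounds in DMSO were then added for 16 hr at 37C, followed by the FRET substrate step and CellTiter-Glo luminescence after 30 min.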

[9] = TOX21_PR_BLA_Followup_Antagonist_viability: Viability Assessment in the Tox21 HEK293 Progesterone Receptor (PR) Antagonism Beta-lactamase Follow-Up Assay (AID 2283936);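 also: cells exposed to compound with R5020 agonist for 16 h; hits lower the luminescence signal meaning cytotoxicity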
In short: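 PR-UAS-bla HEK293T cells in medium with 2% charcoal-stripped FBS were treated with compounds plus R5020 for 16 hr at 37C. After the beta-lactamase read, CellTiter-Glo was added to the same wells and luminescence read after 30 min at room temperature.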

PGR (gene 5241) = PGR (gene 5241) (UniProt P06401); experiment: TOX21_PR_LUC_Followup_Antagonist: Tox21 HEK293 Progesterone Receptor (PR) Antagonism Luciferase Follow-Up Assay (AID 2283938);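 also: curve fitted upward as signal gain over DMSO baseline despite antagonist label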
In short: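 Luciferase reporter in HEK293-PR-A-luc cells: 16 h compound treatment at 37C, ONE-Glo luminescence detection, DMSO as negative control and baseline.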

[10] = CCTE_Harrill_HTTr_Viability_MCF7: CCTE's 6-hour Cell Viability Assessment for the High-Throughput Transcriptomics (HTTr) Platform, in MCF-7 cells cultured in DMEM + 10% fetal bovine serum, Harrill Lab (AID 2284010; active = hit-call score of the fitted dose curve at least 0.9, where 1 is the maximum; inactive = score below 0.9)
In short: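 Read-out is propidium iodide gain of signal by high-content imaging, reflecting membrane integrity loss. Measurements are taken 6 h after dosing, eight concentrations per chemical, with DMSO serving as baseline for bidirectional curve fitting.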

[11] = CCTE_Harrill_HTTr_Apoptosis_MCF7: CCTE's 6-hour Apoptosis Assessment for the High-Throughput Transcriptomics (HTTr) Platform, in MCF-7 cells cultured in DMEM + 10% fetal bovine serum, Harrill Lab (AID 2284011; active = hit-call score of the fitted dose curve at least 0.9, where 1 is the maximum; inactive = score below 0.9)
In short: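 Apoptosis in MCF-7 cells grown in DMEM with 10% fetal bovine serum was scored after a six hour exposure by high content imaging of caspase-3/7 activation (CellEvent Caspase 3/7 Green), with DMSO serving as negative control and baseline.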

[12] = CCTE_Harrill_HTTr_CellCount_MCF7: CCTE's Cell Proliferation Assessment for the High-Throughput Transcriptomics (HTTr) Platform, Harrill Lab (AID 2284012);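 also: cells exposed to compound for six hours; intended direction is loss of nuclei count meaning fewer cells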
In short: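 Cell count served as viability reporter: loss of Hoechst-stained nuclei, counted by high content imaging, marks decreased growth or survival. Exposure was 6 h in MCF-7 cells across eight concentrations, with DMSO as baseline.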

[13] = target: Estrogen receptor (Homo sapiens) (UniProt P03372); experiment: CCTE_Deisenroth_AIME_96WELL_LUC_Active: CCTE's 96-well Estrogen Receptor Transactivation Assay with AIME metabolic competence (ERTA luciferase; metabolism positive), Deisenroth Lab (AID 2284023)
In short: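 Metabolism-positive mode: induced rat hepatic S9 in alginate microspheres conditions test solutions (0.002 - 200 uM, 10 points) for 2 hours. VM7Luc4E2 ER luciferase reporter cells then exposed 24 h; positive-direction fit against 17beta-estradiol, n=4 typical.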

[14] = target: Estrogen receptor (Homo sapiens) (UniProt P03372); experiment: CCTE_Deisenroth_AIME_96WELL_LUC_Inactive: CCTE's 96-well Estrogen Receptor Transactivation Assay without AIME metabolic competence (ERTA luciferase; metabolism negative), Deisenroth Lab (AID 2284025)
In short: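 Metabolism-negative arm: chemicals (0.002–200 uM, 10 points) incubated 2 h with alginate-water microspheres, then medium moved onto VM7Luc4E2 cells for 24 h luciferase read-out. Positive direction vs 17beta-estradiol; n≥4 experiments.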

Measured: AC50

Sequence of Cellular tumor antigen p53 (Homo sapiens) (P04637 whole entry, looked up): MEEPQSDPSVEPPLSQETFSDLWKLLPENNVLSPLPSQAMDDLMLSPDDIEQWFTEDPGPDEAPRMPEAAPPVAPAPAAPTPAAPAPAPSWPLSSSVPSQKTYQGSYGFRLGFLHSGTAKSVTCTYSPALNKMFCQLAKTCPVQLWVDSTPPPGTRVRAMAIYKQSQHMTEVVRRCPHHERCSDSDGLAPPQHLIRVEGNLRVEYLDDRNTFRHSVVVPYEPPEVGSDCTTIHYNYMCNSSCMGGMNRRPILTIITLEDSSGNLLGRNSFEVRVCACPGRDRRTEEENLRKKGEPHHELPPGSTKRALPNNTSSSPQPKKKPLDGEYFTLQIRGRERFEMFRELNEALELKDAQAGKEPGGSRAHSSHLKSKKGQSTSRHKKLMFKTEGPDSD
Sequence of Estrogen receptor (Homo sapiens) (P03372 whole entry, looked up): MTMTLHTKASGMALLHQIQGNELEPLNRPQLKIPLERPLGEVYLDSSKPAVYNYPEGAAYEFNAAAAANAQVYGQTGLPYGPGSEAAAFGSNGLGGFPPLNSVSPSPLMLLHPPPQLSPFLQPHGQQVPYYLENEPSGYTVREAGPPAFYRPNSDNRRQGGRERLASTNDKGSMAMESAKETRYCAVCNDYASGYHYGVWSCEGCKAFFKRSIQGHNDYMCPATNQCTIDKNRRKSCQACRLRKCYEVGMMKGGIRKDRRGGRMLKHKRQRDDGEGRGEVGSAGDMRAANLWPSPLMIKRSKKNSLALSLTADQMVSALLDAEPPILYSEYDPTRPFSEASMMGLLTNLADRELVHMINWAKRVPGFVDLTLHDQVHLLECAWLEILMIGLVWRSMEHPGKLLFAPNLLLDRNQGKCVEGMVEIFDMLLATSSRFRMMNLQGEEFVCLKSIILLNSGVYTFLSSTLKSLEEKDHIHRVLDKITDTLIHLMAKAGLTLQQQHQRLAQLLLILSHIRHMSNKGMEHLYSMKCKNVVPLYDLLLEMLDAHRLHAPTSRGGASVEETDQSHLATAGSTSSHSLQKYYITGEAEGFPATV
Sequence of PGR (gene 5241) (P06401 whole entry, looked up): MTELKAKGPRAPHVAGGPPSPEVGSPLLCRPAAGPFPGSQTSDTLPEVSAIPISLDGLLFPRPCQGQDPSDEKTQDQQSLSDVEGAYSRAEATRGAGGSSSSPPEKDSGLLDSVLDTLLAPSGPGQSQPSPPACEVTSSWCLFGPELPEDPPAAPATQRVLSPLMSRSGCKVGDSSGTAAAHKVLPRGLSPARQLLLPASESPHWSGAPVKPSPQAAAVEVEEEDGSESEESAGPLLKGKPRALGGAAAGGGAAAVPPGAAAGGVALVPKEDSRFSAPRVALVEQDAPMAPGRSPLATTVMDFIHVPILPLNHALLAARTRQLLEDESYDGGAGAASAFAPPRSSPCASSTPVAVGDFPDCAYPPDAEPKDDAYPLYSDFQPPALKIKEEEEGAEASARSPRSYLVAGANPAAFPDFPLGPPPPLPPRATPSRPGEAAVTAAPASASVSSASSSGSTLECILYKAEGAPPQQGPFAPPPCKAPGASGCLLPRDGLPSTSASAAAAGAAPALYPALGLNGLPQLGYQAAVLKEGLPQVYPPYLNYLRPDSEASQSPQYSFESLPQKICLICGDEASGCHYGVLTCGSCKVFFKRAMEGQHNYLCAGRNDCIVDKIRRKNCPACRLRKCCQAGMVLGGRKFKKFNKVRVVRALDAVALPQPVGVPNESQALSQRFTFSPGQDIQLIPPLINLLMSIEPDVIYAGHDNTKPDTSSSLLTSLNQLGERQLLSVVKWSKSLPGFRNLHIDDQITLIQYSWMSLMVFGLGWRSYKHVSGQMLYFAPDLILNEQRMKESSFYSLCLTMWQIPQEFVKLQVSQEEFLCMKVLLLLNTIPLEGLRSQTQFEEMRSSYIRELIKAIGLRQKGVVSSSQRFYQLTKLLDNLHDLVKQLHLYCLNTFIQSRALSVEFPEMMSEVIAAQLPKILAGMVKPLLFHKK

O=C(O)C(S)C(S)C(=O)O (configuration not stated)
inactive: [1] | [2] | [3] | [4] | [5] | [6]

CCOC(=O)OC(C)OC1=C(C(=O)Nc2ccccn2)N(C)S(=O)(=O)c2ccccc21 (configuration not stated)
inactive: [1] | [2] | [3] | [4] | [5] | [7] | [6]

Cc1cccc(C)c1NC(=O)C(C)N (configuration not stated)
inactive: [1] | [2] | [3] | [4] | [5] | [6]

CC(C)COC(=O)c1ccc(N)cc1
inactive: [1] | [2] | [3] | [4] | [5] | [6]

O=[N+]([O-])c1ccc2c(c1)Cc1ccccc1-2
active: PGR (gene 5241) 31 µM | [14] 26.8 µM
inactive: all other assays above

CCCCCCCCCCCC[N+](C)(C)CC(=O)O
inactive: [1] | [2] | [3] | [4] | [5] | [6]

NC(=O)c1cc[n+](CC2=C(C(=O)O)N3C(=O)[C@@H](NC(=O)[C@@H](c4ccccc4)S(=O)(=O)[O-])[C@H]3SC2)cc1
inactive: [1] | [2] | [3] | [4] | [5] | [6]

CCOc1cc(OCC)c(C(C)=O)cc1OCC
inactive: [1] | [2] | [3] | [4] | [7]

Oc1ccc(C2(c3ccc(O)cc3)CC3CC2C2CCCC32)cc1 (configuration not stated)
inactive: [3]
active: [1] 64.1 µM | [2] 82.8 µM | [4] 55.4 µM | [6] 83.1 µM

CC(=O)N[C@H]1[C@H]([C@H](O)[C@H](O)CO)OC(C(=O)O)=C[C@@H]1N=C(N)N
inactive: [1] | [2] | [3] | [4] | [7] | [6]

O=C(O)c1ccccc1OP(=O)(O)O
inactive: [1] | [2] | [3] | [4] | [6]

NCC[C@H](O)C(=O)N[C@@H]1C[C@H](N)[C@@H](O[C@H]2O[C@H](CN)CC[C@H]2N)[C@H](O)[C@H]1O[C@H]1O[C@H](CO)[C@@H](O)[C@H](N)[C@H]1O
inactive: [1] | [2] | [3] | [4] | [6]

O=C1CC[C@@H](C(=O)N2CSC[C@H]2C(=O)O)N1 ([pGlu]-[Thz]-OH)
inactive: [1] | [2] | [3] | [5]

Cc1cn[nH]c1
inactive: [1] | [2] | [3] | [5] | [7]

Cc1occc1S
inactive: [1] | [2] | [3] | [4] | [6]
